Data reported in the supplement of paper PMC8728848.
Shown is part of a subset that was picked to be rich in the strongest signals.

Experiments:
Assay in all cases: glycan array binding signal (z-score within array); higher = stronger binding
Conditions in all cases: glycan notation: IUPAC condensed, linker removed
Fuc(a1-2)Gal(b1-3)GalNAc = biological target: Fuc(a1-2)Gal(b1-3)GalNAc
Outline: (§1)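 Glycan array data came from 3228 arrays in the Consortium for Functional Glycomics database, and only arrays with an available protein sequence were kept. Glycan names were put into IUPAC-condensed notation, and columns mapping to the same glycan were averaged. The binding signal is a within-array Z-score, averaged across arrays of one protein sequence run at different concentrations or buffers and across linkers. A negative Z-score can be read as non-binding.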

[1] = biological target: Fuc(a1-2)Gal(b1-4)GlcNAc(b1-6)GalNAc
Outline: as §1

[2] = biological target: Fuc(a1-2)Gal(b1-4)[Fuc(a1-3)]GlcNAc(b1-3)GalNAc
Outline: as §1

Fuc(a1-2)[Gal(a1-3)]Gal = biological target: Fuc(a1-2)[Gal(a1-3)]Gal
Outline: as §1

[3] = biological target: Fuc(a1-2)[Gal(a1-3)]Gal(b1-3)GalNAc
Outline: as §1

[4] = biological target: Fuc(a1-2)[Gal(a1-3)]Gal(b1-4)GlcNAc(b1-6)GalNAc
Outline: as §1

[5] = biological target: Fuc(a1-2)[GalNAc(a1-3)]Gal(b1-3)GalNAc(a1-3)[Fuc(a1-2)]Gal(b1-4)GlcNAc
Outline: as §1

[6] = biological target: Fuc(a1-2)[GalNAc(a1-3)]Gal(b1-4)Glc
Outline: as §1

[7] = biological target: Fuc(a1-2)[GalNAc(a1-3)]Gal(b1-4)GlcNAc(b1-2)Man
Outline: as §1

[8] = biological target: Fuc(a1-2)[GalNAc(a1-3)]Gal(b1-4)[Fuc(a1-3)]GlcNAc
Outline: as §1

[9] = biological target: Fuc(a1-2)[GalNAc(a1-4)]Gal(b1-4)GlcNAc
Outline: as §1

[10] = biological target: Fuc(a1-2)[GalNAc(b1-3)]Gal
Outline: as §1

[11] = biological target: Fuc(a1-3)[Gal(b1-4)]GlcNAc(b1-2)Man(a1-6)[Gal(b1-4)GlcNAc(b1-2)Man(a1-3)]Man(b1-4)GlcNAc(b1-4)GlcNAc
Outline: as §1

[12] = biological target: Gal(a1-3)Gal(b1-3)GlcNAc(b1-6)GalNAc
Outline: as §1

[13] = biological target: Gal(a1-3)Gal(b1-3)[Fuc(a1-4)]GlcNAc(b1-2)Man(a1-3)[Gal(a1-3)Gal(b1-3)[Fuc(a1-4)]GlcNAc(b1-2)Man(a1-6)]Man(b1-4)GlcNAc(b1-4)GlcNAc
Outline: as §1

[14] = biological target: Gal(a1-3)Gal(b1-4)GlcNAc(b1-2)Man(a1-3)[Gal(a1-3)Gal(b1-4)GlcNAc(b1-2)Man(a1-6)]Man(b1-4)GlcNAc(b1-4)GlcNAc
Outline: as §1

[15] = biological target: Gal(a1-3)Gal(b1-4)GlcNAc(b1-6)GalNAc
Outline: as §1

[16] = biological target: Gal(a1-4)Gal(b1-4)GlcNAc(b1-2)Man(a1-3)[Gal(a1-4)Gal(b1-4)GlcNAc(b1-2)Man(a1-6)]Man(b1-4)GlcNAc(b1-4)GlcNAc
Outline: as §1

[17] = biological target: Gal(b1-3)GlcNAc(b1-6)GalNAc
Outline: as §1

Gal(b1-4)GlcNAc = biological target: Gal(b1-4)GlcNAc
Outline: as §1

[18] = biological target: Gal(b1-4)GlcNAc(b1-3)Gal(b1-4)Glc
Outline: as §1

[19] = biological target: Gal(b1-4)GlcNAc(b1-3)Gal(b1-4)GlcNAc(b1-3)GalNAc
Outline: as §1

[20] = biological target: Gal(b1-4)GlcNAc(b1-6)Gal(b1-4)GlcNAc(b1-6)GalNAc
Outline: as §1

[21] = biological target: Gal(b1-4)GlcNAc(b1-6)GalNAc
Outline: as §1

GalNAc(b1-3)Gal = biological target: GalNAc(b1-3)Gal
Outline: as §1

[22] = biological target: GalNAc(b1-3)Gal(a1-6)Gal(b1-4)Glc
Outline: as §1

[23] = biological target: GalNAc(b1-4)GlcNAc(b1-3)GalNAc(b1-4)GlcNAc
Outline: as §1

[24] = biological target: GlcNAc(a1-4)Gal(b1-3)GlcNAc
Outline: as §1

[25] = biological target: GlcNAc(b1-3)Gal(b1-4)GlcNAc(b1-3)Gal(b1-4)GlcNAc
Outline: as §1

[26] = biological target: GlcNAc(b1-3)Gal(b1-4)GlcNAc(b1-3)GalNAc
Outline: as §1

[27] = biological target: Man(a1-3)[Man(a1-6)]Man(b1-4)GlcNAc(b1-4)GlcNAc
Outline: as §1

Man(b1-4)GlcNAc = biological target: Man(b1-4)GlcNAc
Outline: as §1

[28] = biological target: Neu5Ac(a2-3)Gal(b1-3)GlcNAc(b1-3)GalNAc
Outline: as §1

[29] = biological target: Neu5Ac(a2-3)Gal(b1-3)[GlcNAc(b1-6)]GalNAc
Outline: as §1

Neu5Ac(a2-3)Gal(b1-4)Glc = biological target: Neu5Ac(a2-3)Gal(b1-4)Glc
Outline: as §1

[30] = biological target: Neu5Ac(a2-3)Gal(b1-4)GlcNAc(b1-3)Gal(b1-3)GlcNAc
Outline: as §1

[31] = biological target: Neu5Ac(a2-3)Gal(b1-4)GlcNAc(b1-6)GalNAc
Outline: as §1

[32] = biological target: Neu5Ac(a2-3)Gal(b1-4)[Fuc(a1-3)]GlcNAc(b1-6)[Neu5Ac(a2-3)Gal(b1-3)]GalNAc
Outline: as §1

[33] = biological target: Neu5Ac(a2-6)Gal(b1-3)GlcNAc(b1-3)[Gal(b1-4)GlcNAc(b1-6)]Gal(b1-4)Glc
Outline: as §1

[34] = biological target: Neu5Ac(a2-6)Gal(b1-4)GlcNAc(b1-2)Man
Outline: as §1

[35] = biological target: Neu5Ac(a2-8)Neu5Ac(a2-3)[GalNAc(b1-4)]Gal(b1-4)Glc
Outline: as §1

[36] = biological target: Neu5Ac(b2-6)Gal(b1-4)GlcNAc
Outline: as §1

[37] = biological target: Neu5Gc(a2-3)Gal(b1-3)GlcNAc
Outline: as §1

[38] = biological target: Neu5Gc(a2-3)Gal(b1-4)GlcNAc
Outline: as §1

[39] = biological target: Neu5Gc(a2-8)Neu5Ac(a2-3)Gal(b1-4)GlcNAc
Outline: as §1

B1: MGL6A (Homo sapiens) (protein)
chain: MTRTYENFQYLENKVKVQGFKNGPLPLQSLLQRLCSGPCHLLLSLGLGLLLLVIICVVGFQNSKFQRDLVTLRTDFSNFTSNTVAEIQALTSQGSSLEETIASLKAEVEGFKQERQAVHSEMLLRVQQLVQDLKKLTCQVATLNNNGEEASTEGTCCPVNWVEHQDSCYWFSHSGMSWAEAEKYCQLKNAHLVVINSREEQNFVQKYLGSAYTWMGLSDPEGAWKWVDGTDYATGFQNWKPGQPDDWQGHGLGGGEDCAHFHPDGRWNDDVCQRPYHWVCEAGLGQTSQESH
glycan array binding signal (z-score) (Fuc(a1-2)Gal(b1-3)GalNAc): -0.261
glycan array binding signal (z-score) [1]: 4.02
glycan array binding signal (z-score) [2]: -0.238
glycan array binding signal (z-score) (Fuc(a1-2)[Gal(a1-3)]Gal): -0.261
glycan array binding signal (z-score) [3]: -0.249
glycan array binding signal (z-score) [4]: -0.27
glycan array binding signal (z-score) [5]: 0.966
glycan array binding signal (z-score) [6]: 0.534
glycan array binding signal (z-score) [7]: -0.017
glycan array binding signal (z-score) [8]: -0.22
glycan array binding signal (z-score) [9]: 4.68
glycan array binding signal (z-score) [10]: 4.73
glycan array binding signal (z-score) [11]: 1.06
glycan array binding signal (z-score) [12]: 4.29
glycan array binding signal (z-score) [13]: -0.221
glycan array binding signal (z-score) [14]: -0.225
glycan array binding signal (z-score) [15]: 4.16
glycan array binding signal (z-score) [16]: -0.244
glycan array binding signal (z-score) [17]: 3.91
glycan array binding signal (z-score) (Gal(b1-4)GlcNAc): -0.075
glycan array binding signal (z-score) [18]: -0.284
glycan array binding signal (z-score) [19]: -0.303
glycan array binding signal (z-score) [20]: -0.256
glycan array binding signal (z-score) [21]: 4.67
glycan array binding signal (z-score) (GalNAc(b1-3)Gal): 4.13
glycan array binding signal (z-score) [22]: 4.47
glycan array binding signal (z-score) [23]: 3.79
glycan array binding signal (z-score) [24]: -0.306
glycan array binding signal (z-score) [25]: 0.5
glycan array binding signal (z-score) [26]: -0.327
glycan array binding signal (z-score) [27]: -0.224
glycan array binding signal (z-score) (Man(b1-4)GlcNAc): -0.258
glycan array binding signal (z-score) [28]: -0.273
glycan array binding signal (z-score) [29]: -1.57
glycan array binding signal (z-score) (Neu5Ac(a2-3)Gal(b1-4)Glc): -0.45
glycan array binding signal (z-score) [30]: -0.277
glycan array binding signal (z-score) [31]: 3.89
glycan array binding signal (z-score) [32]: -0.153
glycan array binding signal (z-score) [33]: -0.259
glycan array binding signal (z-score) [34]: -0.302
glycan array binding signal (z-score) [35]: 2.18
glycan array binding signal (z-score) [36]: -0.277
glycan array binding signal (z-score) [37]: -0.256
glycan array binding signal (z-score) [38]: -0.228
glycan array binding signal (z-score) [39]: -0.273
